PubChem BioAssay AID1159580 (chemical genetic matrix, 2015)
Where “and” joins values, the source holds several entries; their conditions need not be identical. Identical values can stand only once. Screen size: about 5,500 compounds; about 2,000 (36%) were called active. Inconclusive results (about 18%) are left out. Cut-off read from the data, not from the text of the source: active = normalized growth mostly below about 0.91 (no sharp cut-off); inconclusive = no clear call, values can overlap the other calls; inactive = mostly above about 0.92. Some of the results follow.

Experiment: chemical genetic growth profiling, strain panel (AID 1159580);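 note: tested at 20 µM; growth read once vehicle control cultures reached saturation at 30 °C; 1 = growth at the plate median or of vehicle wells; lower values mean less growth of the strain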
Conditions: S. cerevisiae deletion strains, growth OD

Measured: normalized growth

COc1ccccc1OCCNCC(O)COc1cccc2[nH]c3ccccc3c12 (stereo unspecified)
inactive: locus YAL013W, strain DEP1, hits give low values 0.999 | locus YAL021C, strain ccr4, hits give low values 1.01 | locus YAL026C, strain drs2, hits give low values 1.01 | locus YAL030W, strain snc1, hits give low values 1.02 | locus YBR009C, strain hhf1, hits give low values 1.02 | locus YBR021W, strain FUR4, hits give low values 0.988 | locus YBR023C, strain chs3, hits give low values 1.01 | locus YBR171W, strain sec66, hits give low values 1.02 | locus YBR229C, strain ROT2, hits give low values 1 | locus YBR231C, strain swc5, hits give low values 0.993 | locus YBR279W, strain paf1, hits give low values 1 | locus YCL011C, strain gbp2, hits give low values 1.01 | locus YCL016C, strain dcc1, hits give low values 1.03 | locus YCL029C, strain bik1, hits give low values 1.02 | locus YCL069W, strain vba3, hits give low values 1.01 | locus YCR088W, strain abp1, hits give low values 1.04 | locus YDL005C, strain med2, hits give low values 1.02 | locus YDL035C, strain GPR1, hits give low values 0.98 | locus YDL040C, strain nat1, hits give low values 1.02 | locus YDL074C, strain BRE1, hits give low values 0.957 | locus YDL101C, strain DUN1, hits give low values 1.01 | locus YDL134C, strain PPH21, hits give low values 1 | locus YDL185W, strain tfp1, hits give low values 1.01 | locus YDL192W, strain arf1, hits give low values 1.02 | locus YDR001C, strain nth1, hits give low values 1.01 | locus YDR069C, strain doa4, hits give low values 1 | locus YDR101C, strain arx1, hits give low values 1.01 | locus YDR137W, strain rgp1, hits give low values 1.05 | locus YDR150W, strain NUM1, hits give low values 1 | locus YDR159W, strain sac3, hits give low values 1.04 | locus YDR162C, strain NBP2, hits give low values 0.974 | locus YDR195W, strain ref2 1 | locus YDR297W, strain sur2, hits give low values 1.01 | locus YDR318W, strain mcm21, hits give low values 1.01 | locus YDR334W, strain swr1, hits give low values 1.03 | locus YDR335W, strain msn5, hits give low values 1 | locus YDR388W, hits give low values 1.01 | locus YDR392W, strain spt3, hits give low values 1.01 | locus YDR502C, strain sam2, hits give low values 1 | locus YEL003W, strain gim4, hits give low values 1.02 | locus YEL037C, strain rad23, hits give low values 1 | locus YEL061C, strain CIN8 (second series), hits give low values 1 | locus YEL061C, strain CIN8, hits give low values 0.997 | locus YER015W, strain faa2, hits give low values 1.02 | locus YER016W, strain bim1, hits give low values 0.986 | locus YER110C, hits give low values 1.02 | locus YER111C, strain swi4, hits give low values 1.02 | locus YER155C, strain BEM2 (second series), hits give low values 1.02 | locus YER155C, strain BEM2, hits give low values 0.986 | locus YER167W, strain BCK2, hits give low values 1 | locus YFR010W, strain ubp6, hits give low values 1.02 | locus YGL078C, strain dbp3, hits give low values 1.02 | locus YGL086W, strain mad1, hits give low values 1.01 | locus YGL167C, strain pmr1, hits give low values 1.02 | locus YGL173C, strain kem1, hits give low values 1.03 | locus YGL227W, strain vid30, hits give low values 1.01 | locus YGL240W, strain doc1, hits give low values 1.02 | locus YGL248W, strain PDE1, hits give low values 1.01 | locus YGL253W, strain hxk2, hits give low values 1.02 | locus YGR078C, strain PAC10, hits give low values 0.968 | locus YGR135W, strain pre9, hits give low values 1.01 | locus YGR229C, strain SMI1, hits give low values 0.957 | locus YGR252W, strain gcn5, hits give low values 0.948 | locus YHR013C, strain ard1, hits give low values 1.03 | locus YHR027C, strain rpn1, hits give low values 0.994 | locus YHR030C, strain SLT2, hits give low values 1.01 and 0.992 | locus YHR079C, strain IRE1 (second series), hits give low values 1.02 | locus YHR079C, strain IRE1, hits give low values 0.999 | locus YHR094C, strain hxt1, hits give low values 1.01 | locus YHR129C, strain ARP1, hits give low values 1.01 | locus YHR142W, strain chs7, hits give low values 1.03 | locus YHR200W, strain rpn10, hits give low values 1.02 | locus YIL066C, strain RNR3, hits give low values 1 | locus YIL073C, strain SPO22, hits give low values 1.11 | locus YIL125W, strain kgd1, hits give low values 1.02 | locus YIR030C, strain dcg1, hits give low values 1.02 | locus YJL092W, strain hpr5, hits give low values 1.01 | locus YJL095W, strain BCK1 (second series), hits give low values 1.02 | locus YJL095W, strain BCK1, hits give low values 0.976 and 1.01 | locus YJL115W, strain asf1, hits give low values 1.01 | locus YJL129C, strain trk1, hits give low values 1.02 | locus YJL134W, strain LCB3, hits give low values 1 | locus YJL154C, strain vps35, hits give low values 1.01 | locus YJL164C, strain tpk1, hits give low values 1.02 | locus YJL166W, strain qcr8, hits give low values 1.03 | locus YJL168C, strain set2, hits give low values 1.01 | locus YJL187C, strain SWE1 (second series), hits give low values 1.01 | locus YJL187C, strain SWE1, hits give low values 1.01 | locus YJR043C, strain POL32, hits give low values 0.998 | locus YJR066W, strain TOR1, hits give low values 0.935 | locus YJR075W, strain HOC1, hits give low values 0.983
